The list is not random: actives were taken first. Their share in the collection is about 21%.
Shiga inhibitor: blocks Shiga toxin action in Vero cells; Vero cells, Shiga toxin protein synthesis inhibition reporter; inhibition, % at 38.7 µM; actives 9.2% (n = 290,000); AID 2315; in the data active = inhibition mostly above about 28%, no sharp cut-off; inactive = mostly below about 43%; note: 0% is about no effect
Pf growth 48h: P. falciparum growth inhibition at 48 hours (one generation); AID 504832; actives 5.9% (n = 310,000); Potency, µM (top dose mostly 28.7 µM), without a hit: top-dose activity change, negative = inhibition, actives largely listed as inhibitors; P. falciparum luciferase growth in erythrocytes, 48 h; note: potency is the fitted concentration of half-maximal effect; % is set by controls: 0 for no effect and ±100 for the full control effect
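Luciferase-expressing parasites in RBCs, 2% Hct / 0.1% parasitemia final; RPMI 1640 + 0.5% Albumax; 37 C, 5% CO2, one generation; luminescence read-out, lower signal = inhibition.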
HCV inhibitor: inhibitors of hepatitis C virus infection; Huh7.5.1 HCVcc-Cre infection, luciferase reporter, 44 h; Potency, µM (top dose mostly 41.8 µM), without a hit: at the top dose activity change, negative = inhibition, usual class: inhibitors; actives 3.4% (n = 340,000); AID 651820; note: potency is the fitted concentration of half-maximal effect; % is set by controls: 0 for no effect and ±100 for the full control effect
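Seed cells (1,000/well) for 4 h; treat with compound and infect with HCVcc-Cre, moi about 0.5. Incubate 44 h, then detect luciferase activity.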
HCMV inh: blocks human cytomegalovirus replication; HFF cells, HCMV-luciferase reporter, 72 h; stronger effect = lower value; activity change, negative = inhibition, % at 57.5 µM; actives 4.5% (n = 410,000); in the data active = activity change below about -60%; inconclusive = no clear call, values can overlap the other calls; inactive = above about -39%; note: % is set by controls: 0 for no effect and ±100 for the full control effect
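Luciferase read-out from HCMV-luciferase-infected HFFs (MOI 1 PFU/cell) 72 h post infection at 37C; compounds added after 16 h cell attachment; activity normalized between buffer-only basal and Salinomycin (10uM) inhibitor controls.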
Pf growth 96h: P. falciparum growth inhibition at 96 hours. P. falciparum luciferase reporter growth, 96 h. Potency, µM (top dose mostly 28.7 µM), without a hit: at the top dose activity change, negative = inhibition, actives largely listed as inhibitors. actives 6.9% (n = 320,000); note: potency is the fitted concentration of half-maximal effect; % is set by controls: 0 for no effect and ±100 for the full control effect
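Readout is luminescence from an integrated firefly luciferase in P. falciparum. Red cells, 2% hematocrit and 0.05% parasitemia final, were cultured with compound through two parasite generations (96 hours) at 37 C, 5% CO2.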
CHX counter: counter-screen hit for Shiga toxin inhibitors, cycloheximide; cell reporter, cycloheximide protein synthesis inhibition counterscreen; max response, %; actives 12% (n = 300,000); AID 2314; in the data active = max response mostly above about 13%, no sharp cut-off; inactive = mostly below about 14%; note: read at 38.3 µM for the half of the compounds with a filed dose; 0% is about no effect
* hit, by the source's call; ? = inconclusive; nt = no result shown; + = active, no number; [ ] = remark or other dose. Unless noted, calls come from the whole dose curve; as a rule, active = well fitted inhibition curve with a large enough effect; inconclusive = small, poorly fitted or top-dose-only effect, or another doubt; inactive = no such curve, though single readings can be large or run the other way.

SMILES | Shiga inhibitor | Pf growth 48h | HCV inhibitor | HCMV inh | Pf growth 96h | CHX counter
COc1ccccc1N(C)S(=O)(=O)c1ccc(C(=O)Nc2ncc(C)s2)cc1 | nt | ? | 14µM* | ? | ? | nt
Cc1ccc(C(=O)O/N=C(\N)c2ccc(C(F)(F)F)cn2)cc1 | 52 | -34%[0.00184 µM] | 21% | 6 | -10% | 17
Cc1nc(-c2ccc([N+](=O)[O-])cc2)nc2[nH]ccc(=O)c12 | 36 | 221% | 8% | -3 | 1% | 30*
CNC(=S)n1cnc(N)n1 | -14 | -7% | 5% | -65* | -13% | -3
CC(=O)O[C@H]1C(=O)[C@@]2(C)C([C@H](OC(=O)c3ccccc3)[C@]3(O)C[C@H](OC(=O)[C@H](O)[C@@H](NC(=O)c4ccccc4)c4ccccc4)C(C)=C1C3(C)C)[C@]1(OC(C)=O)CO[C@@H]1C[C@@H]2OC(=O)[C@H](C)NC(=O)c1ccc(-c2c3ccc(=O)cc-3oc3cc(O)ccc23)c(C(=O)O)c1 (stereo partly drawn) | + | nt | nt | nt | nt | 22
CN(C)S(=O)(=O)n1cc(/C=C(\NC(=O)c2ccccc2)C(=O)N2CCCC2)c2ccccc21 | -9 | ? | ? | -7 | ? | -2
Cc1cc(C(=O)NCc2ccccc2)no1 | 61 | 9% | 7% | 77 | -13% | -3
CCCc1c(C(=O)N/N=C(\C)c2ccccc2O)nnn1-c1nonc1N | nt | nt | nt | -36 | nt | nt
CC(C)Sc1nnc(Nc2ccccc2)s1 | 143* | 70% | 20% | 32 | ? | 37*
CCCCNC(=O)CCc1c(C)nc2nc(-c3cc(OC)cc(OC)c3)nn2c1C | -22 | nt | 0% | -95* | ? | 9
COc1cc(OC)cc(C(=O)NC2CCSC2=O)c1 (stereo not drawn) | 2 | 17% | ? | -1 | ? | -3
COc1ccc(OC)c(NC(=O)c2cccc(C)c2[N+](=O)[O-])c1 | 26 | 9% | ? | ? | 1.7µM* | -1
CC(=O)N(C)c1ccc(N=Nc2c(C)[nH]n(-c3ccccc3)c2=O)cc1 | -9 | ? | ? | 13 | 12µM* | -1
COC(=O)CCCCCn1c(-c2ccccc2)cn2c3c(=O)n(C)c(=O)n(C)c3nc12 | nt | nt | nt | -23 | nt | nt
CCN(Cc1ccncc1)C(=O)CCc1nnc(CCC2CCCCC2)o1 | 39* | ? | 10% | -32 | ? | 23*
Cc1nnc(N2CCN(C(=O)Nc3cc(F)ccc3F)CC2)c2nn(-c3ccc(Cl)cc3)c(C)c12 | nt | nt | nt | -30 | nt | nt
CCOc1ccc2[nH]c3c(NCCO)ncnc3c2c1 | 36 | 11% | 13% | 48 | 12% | 20*
Cc1ccc(-n2c(=O)c3ccc(C(=O)NCc4ccco4)cc3n(CC(=O)Nc3ccccc3C(F)(F)F)c2=O)cc1 | nt | nt | nt | -35 | nt | nt
Cc1cc2c(cc1C)NC1=C(N2)OC(c2cccc(O)c2)C1=O (stereo not drawn) | 38 | 5% | 14% | 91 | 8% | 7.4*
CSC1=C(C#N)C(c2sccc2C)CC(=O)N1 (stereo not drawn) | -13 | 7% | -18% | -31 | 41% | -3
COc1cccc(N/N=C/c2cccc(Br)c2O)c1 | 88* | 97% | ? | 0 | 49% | 30*
O=C(c1cc2ccccc2oc1=O)N1CCN(c2ccccn2)CC1 | 2 | 0% | 13% | 25 | nt | -1
CN(Cc1ccsc1)C(=O)CCc1nnc(Cc2c[nH]c3ccccc23)o1 | -7 | 39% | 6% | -6 | ? | -3
Clc1ccc(-c2csc(-c3nc(-c4ccc(Br)s4)cs3)n2)cc1 | nt | nt | nt | 1 | nt | nt
CN(Cc1ccc(Cl)cc1)C(=O)c1cc(S(=O)(=O)N2CCOCC2)ccc1N1CCCC1 | nt | ? | -29% | -20 | ? | nt
SMILES | Shiga inhibitor | Pf growth 48h | HCV inhibitor | HCMV inh | Pf growth 96h | CHX counter
Fc1ccc(CNC(=S)Nc2cccc(Cl)c2)cc1 | 10 | ? | ? | ? | -1% | 6
CCCOc1cccc(OCC(=O)Nc2nc3ccccc3[nH]2)c1 | 55 | 20% | 4% | -24 | -2% | 17
O=C(CCN1C(=O)c2ccccc2C1=O)N1CCCCCC1 | 32 | 16% | -5% | 9 | ? | 13*
O=C(NCc1ccc(F)cc1)c1ccc2c(=O)n3c(nc2c1)CCCCC3 | 3 | ? | -8% | -25 | -12% | 7
O=C(O)c1ccc(NS(=O)(=O)c2ccc(Cl)c(C(=O)Nc3ccccc3[N+](=O)[O-])c2)cc1 | -13 | -9% | 8% | 42 | -14% | 1
COc1cc2c3c(c1OC)C1(C=CC(=O)C=C1)CC3N(C(=O)CCC(=O)O)CC2 (stereo not drawn) | -6 | 2.1µM* | 15% | -26 | -26% | -3
CCC1CCCCN1CCCNC(=O)c1cc2c(=O)n(CC)c3ccccc3c2s1 (stereo not drawn) | nt | nt | nt | 21 | nt | nt
Cc1ccc(OCCCC(=O)NCc2ccco2)c(C)c1 | 4 | 4.1µM* | nt | nt | 11% | 4
Cc1ccc(CNC(=O)c2ccc(Cn3c(SCc4ccc(F)cc4)nc4cccnc43)cc2)o1 | nt | nt | nt | 44 | nt | nt
CCOc1ccc(CC(=O)NNC(=O)NC2CCCCC2)cc1 | -2 | 4% | 3% | -39 | 21% | -3
c1ccc(-c2nc(-c3ccccn3)nc(-c3ccccn3)n2)nc1 | -7 | ? | -25% | 18 | ? | 1
COc1ccc(CCNC(=O)c2cc(COc3c(C)cccc3C)on2)c(OC)c1 | 65* | 1% | ? | -14 | -20% | 77*
CCC(C)(C)C1CCC2(CC1)NC(=O)N(CC(=O)N(C)CC(=O)Nc1ccccc1C(F)(F)F)C2=O (stereo not drawn) | 53* | 3% | ? | -28 | ? | 58*
COc1cc(/C=N/NC(=O)c2cccc([N+](=O)[O-])c2)cc(OC)c1O | 26 | 4% | 12% | -28 | -2% | -2
Cc1c(C(=O)N(Cc2ccc(Cl)cc2)C2CCS(=O)(=O)C2)oc2ccccc12 (stereo not drawn) | -8 | 13µM* | -29% | 2 | 2% | 7
CCc1cccc2c(C(=O)COC(=O)c3ccccc3)c[nH]c12 | 76* | 199% | ? | -9 | 175% | 21*
CCCc1nc2ccc(C)cn2c1Cc1ccsc1 | nt | nt | nt | 79 | nt | nt
COc1ccc(CNc2oc(-c3ccc(COc4ccccc4C)o3)nc2C#N)cc1 | nt | nt | nt | -29 | nt | nt
Cc1ccc(NC(=O)c2cc(S(=O)(=O)N3CCOCC3)ccc2F)c(C)c1 | 32 | -18% | -23% | -24 | ? | 23*
O=S(=O)(Nc1cc(S(=O)(=O)N2CCOCC2)ccc1Cl)c1ccccc1 | nt | nt | 13% | -1 | nt | nt
CC(C)(C)c1ccc(C(O)CCCN2CCC(C(O)(c3ccccc3)c3ccccc3)CC2)cc1 (stereo not drawn) | 12 | ? | 2%[8.37 µM] | -24 | 12µM* | 5
CN(C)c1cccc(C(=O)OCc2cc(=O)oc3cc(O)ccc23)c1 | 49 | 12µM* | ? | 8 | nt | 16*
COCCNC(=O)c1cccc(S(=O)(=O)N2CC3(C)CC2CC(C)(C)C3)c1 (stereo not drawn) | nt | -7% | 23% | -16 | ? | nt
CC(/C=N/NC(=O)Cn1cnc2ccccc21)=C\c1ccccc1 | -9 | -18% | -5% | -70* | 0% | -4
